Sampled rows, rich in hits. Any-hit rate of the full collection: about 12%.
Pf growth 96h = Primary qHTS for delayed death inhibitors of the malarial parasite plastid, 96 hour incubation; Potency, µM (highest dose often 28.7 µM), hits mostly inhibitors; P. falciparum luciferase reporter growth, 96 h; actives 6.9% (n = 320,000); AID 504834, 2011
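Luminescence readout: decreased luciferase signal marks inhibited growth of reporter-expressing P. falciparum in infected red cells (2% hematocrit, 0.05% parasitemia final), exposed to compound two generations (96 h, 37 C, 5% CO2).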
Sm TGR block = qHTS Assay for the Inhibitors of Schistosoma Mansoni Peroxiredoxins; actives 3% (n = 360,000); purified TGR, DTNB reduction, TNB absorbance 405 nm; AID 485364, 2010; Potency, µM (titrated, usually from 114 µM), hits mostly inhibitors; note: nearly all actives have a fitted effect of over 60% in size
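TGR 20 nM + NADPH 100 uM (dispensed conc.), cpd preinc 15 min RT; start with NADPH (500 uM addition) then DTNB (15 mM addition). Kinetic TNB absorbance, 405 nm filter. Four-parameter Hill fit across titration.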
SARS PLpro yeast = qHTS of Yeast-based Assay for SARS-CoV PLP; S. cerevisiae expressing SARS-CoV PLpro, growth rescue; Potency, µM (titrated, usually from 32.9 µM), usual class: activators; actives 0.19% (n = 330,000); calls by dose curve; note: nearly all actives have a fitted effect of over 55% in size
Pf growth 48h = Primary qHTS for delayed death inhibitors of the malarial parasite plastid, 48 hour incubation | P. falciparum luciferase growth in erythrocytes, 48 h | actives 5.9% (n = 310,000) | Potency, µM (series often up to 28.7 µM), usual class: inhibitors
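In quantitative HTS format, infected erythrocytes bearing luciferase-reporter parasites were treated for a single generation at 37 C. Luminescence after adding detection reagent served as the growth measure.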
Numbers stand for hits; n = inactive; u = inconclusive; x = no result given; [ ] = another dose, or the depositor's remark. Unless noted, calls come from the whole dose curve; as a rule, active = well fitted curve in the direction sought with a large enough effect; inconclusive = small, poorly fitted or top-dose-only effect, or another doubt; inactive = no such curve, though single readings can be large; an effect the other way counts as inactive or inconclusive.

SMILES	Pf growth 96h	Sm TGR block	SARS PLpro yeast	Pf growth 48h
CCn1c(O)c(N=NC(=O)CNC(=O)/C=C/c2ccco2)c2ccccc21	n	35.5µM	n	n
COc1cccc(CNC(=O)N2CCc3c(sc4c3CCCC4)C2c2ccc(F)cc2)c1 (stereo not drawn)	x	n	x	x
CCN(Cc1ccncc1)Cc1nc(Cc2ccccc2Cl)no1	u	n	n	10µM
Cc1cccc(NC(=S)Nc2ccc(Oc3ccccc3)cc2)n1	9.3µM	n	n	n
CSc1ccc2c(c1)C(N1CCN(C)CC1)Cc1ccccc1S2 (stereo not drawn)	u	n	n	u
Cc1ccc(-c2c(C(=O)N/N=C/c3sccc3C)nnn2-c2nonc2N)cc1	0.93µM	n	n	u
O=C(Cc1ccc(F)cc1)Nc1ccc2[nH]ncc2c1	n	n	n	n
Cc1cc(NC(c2cccnc2)c2ccc3cccnc3c2O)no1 (stereo not drawn)	4.1µM	n	7.1µM	2.1µM
CCc1cccc2c(C(=S)N3CCCC3)c[nH]c12	n	n	n	n
Cc1ccc2nc(N(CCCN(C)C)C(=O)c3cc(-c4cccs4)nc4ccccc34)sc2c1	13µM	n	n	n
CC(=O)Nc1cccc(N2C(=O)CC(N3CCC(C(=O)N4CCCCC4)CC3)C2=O)c1 (stereo not drawn)	x	20µM	n	n
COc1cc(CCC(=O)OCC(=O)Nc2ccc(F)cc2F)cc(OC)c1OC	n	n	n	n
Cc1ccnc2c1ccc1c(C)ccnc12	4.7µM	u	n	2.6µM
O=C(Nc1nc(-c2ccco2)c(-c2ccco2)s1)c1ccc(F)cc1F	n	10µM	n	n
O=C(C1CCN(C2CC(=O)N(c3ccc(F)cc3)C2=O)CC1)N1CCOCC1 (stereo not drawn)	x	u	n	n
Cc1cc(C)cc(NC(=O)C2C3C=CC4(O3)C2C(=O)N(CCN2CCCCC2)C4C(=O)NC2CCCCC2)c1 (stereo not drawn)	10µM	n	n	u
COc1cccc(NC(=O)N(CCCN2CCOCC2)C(C)c2cc3cccc(OC)c3o2)c1 (stereo not drawn)	u	n	n	u
CC1=NN(C(N)=S)C(=O)C1N=Nc1ccc(Cl)cc1Cl (stereo not drawn)	u	n	n	u
COc1ccc(CN(C)C(=O)c2ccc(NC(=O)CC3SC(N4CCCC4)=NC3=O)cc2)c(OC)c1OC (stereo not drawn)	5.9µM	n	n	u
CC(C)(C)C1CCC(OC(=O)c2ccncc2)CC1 (stereo not drawn)	n[5.75 µM]	n	n	12µM
COc1ccc(N=C2S/C(=C\c3ccc(C)o3)C(=O)N2CC(C)C)cc1	3.3µM	u	n	x
COC(=O)C1=C(c2c(C)noc2C)C[C@@H]2CC[C@H]1N2C(=O)N1CCc2cc(OC)c(OC)cc2C1	u	n	n	14.7µM
Cc1ccccc1NS(=O)(=O)c1cc(OCC(N)=O)c(C)cc1Cl	10.4µM	n	n	n
COc1ccc(C(=O)N2CCc3cc(OC)c(OC)cc3C2COc2ccccc2OC)cc1 (stereo not drawn)	x	n	x	x
O=C(CC1C(=O)NCCN1Cc1cccc(F)c1)NC1CCCCC1 (stereo not drawn)	n	35µM	n	n
SMILES	Pf growth 96h	Sm TGR block	SARS PLpro yeast	Pf growth 48h
CCC(C)NC(=O)c1ccccc1NC(=O)C1CCN(S(=O)(=O)Cc2ccccc2)CC1 (stereo not drawn)	x	n	x	x
CC1CCN(CCCCOc2ccc(Br)cc2)CC1	n	n	n	n
O=C1c2ccccc2NC(c2ccco2)N1NS(=O)(=O)c1ccccc1 (stereo not drawn)	u	n	n	n
CCOC(=O)CSc1nc2ccsc2c(=O)n1C1CCN(C(=O)OCC)CC1	u	n	n	u
Cc1[nH]c2ccccc2c1C1C(c2ccccc2)=NN=C(C(C)C)N1O (stereo not drawn)	u	11.2µM	n	u
N#CC1(NC(=O)CSc2n[nH]c(-c3ccccc3)n2)CCCCC1	n	n	n	n
O=C(c1ccco1)N1CCN(C(c2ccc(Cl)cc2)c2nnnn2Cc2ccccc2)CC1 (stereo not drawn)	10µM	u	n	12µM
c1ccc(-c2oc3ncnc(NCCCN4CCOCC4)c3c2-c2ccccc2)cc1	u	n	n	u
Cc1ccccc1CCNC(=O)C1CC(O)CN1C(=O)Nc1ccccc1 (stereo not drawn)	n	n	n	n
Cc1cc(Cl)c(S(=O)(=O)N2CCN(c3ccccn3)CC2)cc1OCC(=O)NC1CCCCC1	u	n	n	0.233µM
CCc1ccc(NC(=O)C2CCN(S(=O)(=O)c3c(C)noc3/C=C/c3cccs3)CC2)cc1	x	n	x	x
O=C(CSc1nnc(-c2cccnc2)n1Cc1ccco1)N1CCc2ccccc21	n	45µM	n	n
COc1ccc(Cl)cc1NC(=O)CSc1ccc(-c2sc(C)nc2C)nn1	x	n	x	x
NNc1nc2cccnc2n(CCNc2ncc(C(F)(F)F)cc2Cl)c1=O	11.7µM	n	n	u
c1cnc2c(c1)ccc1cccnc12	3.3µM	n	n	5.9µM
CNC[C@@H]1Oc2ccc(NS(=O)(=O)c3ccc(OC)cc3)cc2CC(=O)N([C@H](C)CO)C[C@@H]1C	x	x	n	x
Cc1ccccc1C1C(C#N)=C2N=C(N)c3c(sc4c3CCCCC4)N2C2=C1C(=O)CCC2 (stereo not drawn)	2.6µM	n	n	1.9µM
CN(C)CCn1c(=O)n(Cc2ccccc2)c(=O)c2c3c(sc21)CCCCC3	u	n	n	n
FC(F)(F)c1cccc(NC(=S)Nc2ccc(Cl)c(Cl)c2)c1	8.28µM	n	n	n
CCN1CCN(S(=O)(=O)c2ccc(Cl)c(C(=O)Nc3ccc(OC(F)F)cc3)c2)CC1	u	n	n	n
CN(Cc1ccc(F)cc1)C(=O)c1cccc(S(=O)(=O)N2CCN(c3ccc(F)cc3)CC2)c1	u	n	n	n
Cc1ccccc1Cn1nnc(-c2ccc(F)cc2)n1	n	n	n	n
CN1CCN(c2ccccc2NC(=O)c2ccc(-c3cccc([N+](=O)[O-])c3)o2)CC1	u	n	n	10.4µM
CCCn1c(=O)c(C(=O)NNS(=O)(=O)c2ccc(NC(=O)OC)cc2)c(O)c2ccccc21	n	n	n	n
Cc1ccc(CCC(=O)Nc2ccc(S(N)(=O)=O)cc2)o1	x	14.1µM	n	n
SMILES	Pf growth 96h	Sm TGR block	SARS PLpro yeast	Pf growth 48h
Cc1ccc(-c2nnc(SCc3ccccc3C#N)o2)cc1	x	n	x	x
COc1ccc(NC(=O)CN(C)S(=O)(=O)c2ccc3[nH]c4c(c3c2)CCCC4)cc1Cl	x	n	x	x
O=C(CNC1CCCCC1)Nc1cccc(C(F)(F)F)c1	9.28µM	n	n	n
COc1ccc(Cl)cc1NC(=O)c1ccc2c(c1)CCCN2S(C)(=O)=O	x	n	x	x
COc1ccc(NS(=O)(=O)c2ccc(NC(=S)NC(=O)c3ccc(F)cc3)cc2)nn1	n	44.7µM	n	n
COc1ccc(CC(=O)NC2CC(=O)N(c3cccc(F)c3)C2)cc1 (stereo not drawn)	x	n	x	x

High-throughput results (PubChem BioAssay)
